Only some compounds are listed: those with a hit (about 3.2% of all), similar ones and a draw of the others.
IL-2 act = qHTS of IL-2 Activators; actives 0.065% (n = 360,000); AID 652025, 2013; IL-2 activation reporter assay, cell-based qHTS; stimulated with anti-CD3/CD4/CD28 beads; in transgenic mouse T cells; activation, % (series mostly up to about 46 µM); in the data active = activation above about 50%; inconclusive = mostly about 30% to 49%; also: 0% is about no effect
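Readout: EGFP and DsRed signals by fluorescent plate cytometry. Unstimulated transgenic mouse T cells received compound 60 min before antibody-bead stimulation, then incubated 18 h at 37 degrees C.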
Nrf2 inh = Nrf2 qHTS screen for inhibitors; actives 2.1% (n = 360,000); Potency, µM (titrated, usually from 46 µM), for inactives: at the top dose activity change, negative = inhibition, most hits filed as inhibitors; A549 ARE-Fluc reporter, luciferase luminescence, 18-24 h; also: potency is read from the fitted curve at half-maximal effect; % is scaled to controls: 0 for no effect and ±100 for the full control effect; nearly all actives have a fitted effect of over 60% in size
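Cells were seeded and rested 2 h, then exposed to compounds for 18-24 h. CellTiter-Fluor was read first as a viability measure. BugLite was added 15 min before the final luminescent read of ARE-luciferase activity in A549 cells.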
BRCA1 expr up = qHTS Assay to Identify Small Molecule Activators of BRCA1 Expression; MCF7-BRCA1-FFLuc reporter, luminescence, 48 h; response scale: scaled: vehicle 0%, 10 µM genistein 100%; Potency, µM (doses to about 46.1 µM), without a hit: top-dose activation, most hits filed as activators; actives 1.1% (n = 380,000); AID 624202, 2012; also: potency is read from the fitted curve at half-maximal effect; nearly all actives have a fitted effect of over 80% in size
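Luminescence from a BRCA1-driven firefly luciferase in MCF7 cells was read after 48 h compound exposure at 37 C. Data normalized against DMSO and a 10microM genistein activation control, then curve-fitted across the titration.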
p53 reactivator = qHTS assay for re-activators of p53 using a Luc reporter | AID 504706, 2011 | Potency, µM (top dose mostly 92.2 µM), for inactives: at the top dose activity change, positive = activation, actives largely listed as activators | actives 0.063% (n = 320,000) | H1299 p53-A138V BP100-luciferase reporter, luminescence, 24 h; also: potency is read from the fitted curve at half-maximal effect; % of control where 0% means no effect; nearly all actives have a fitted effect of over 45% in size
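p53-null H1299 cells stably carrying temperature-sensitive p53-A138V and a BP100-luciferase reporter were pinned with compounds (4-point, 1:5 series) and held 24 hrs at 37 deg C. Luminescence was read 10 min after detection reagent.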
A549 tox = Nrf2 qHTS screen for inhibitors: counterscreen for cytotoxicity. A549 ARE-Fluc cells, CellTiter-Fluor viability, 18-24 h. Potency, µM (series often up to 46 µM), for inactives: at the top dose activity change, negative = cytotoxicity, usual class: inhibitors. actives 0.16% (n = 390,000); also: potency is read from the fitted curve at half-maximal effect; % is scaled to controls: 0 for no effect and ±100 for the full control effect
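Cytotoxicity counterscreen: CellTiter-Fluor fluorescence was measured in A549 ARE_Fluc cells after 18-24 h of compound exposure in a concentration series. The subsequent BugLite luminescent read reports ARE-luciferase activity.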
Nrf2 ARE act = qHTS of Nrf2 Activators. AREc32 ARE-luciferase reporter (MCF7-derived line), luminescence, 24 h. Potency, µM (top dose mostly 46.1 µM), inactives show at the highest dose activation, usual class: activators. actives 0.31% (n = 410,000). AID 624171, 2012; also: potency is read from the fitted curve at half-maximal effect; % of control where 0% means no effect; nearly all actives have a fitted effect of over 65% in size
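Quantitative high-throughput format: AREc32 reporter cells, 1000 per well, received compound by pin transfer and were incubated 24 hr at 37 deg C, 5% CO2, before Steady-Glo luminescence detection.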
* hit, by the source's call; ! = a repeat was not active; [ ] = another dose, or the depositor's remark. Unless noted, calls follow the shape of the dose curve; as a rule, active = well fitted curve in the direction sought with a large enough effect; inconclusive = small, poorly fitted or top-dose-only effect, or another doubt; inactive = no such curve, though single readings can be large; an effect the other way counts as inactive or inconclusive.

What do the screens show for `N#Cc1ccc(C(=O)Nc2ccn(-c3ccccc3)n2)cc1`?
IL-2 act: -2; Nrf2 inh: 23µM*; BRCA1 expr up: 4%; p53 reactivator: 3%; A549 tox: -18%; Nrf2 ARE act: 3%

How did CC(C)(C)c1ccc(OCCn2c(CCNC(=O)C3CCCCC3)nc3ccccc32)cc1 do in these assays?
Nrf2 inh: 18µM*; BRCA1 expr up: -50%; A549 tox: -29%

How did Cc1ccc(NC(=O)CSc2nnc(-c3ccccc3)n2C)cc1 do in these assays?
BRCA1 expr up: -4%

What do the screens show for `Cc1cc(C)c2c(c1)/C(=N/Nc1ccc(S(N)(=O)=O)cc1[N+](=O)[O-])CCC2`?
IL-2 act: 1; Nrf2 inh: 7%; BRCA1 expr up: 11%; p53 reactivator: -5%; A549 tox: 14%; Nrf2 ARE act: 0%

Results for CCOc1cc(C)c(-c2onc(C(F)(F)F)c2-c2csc(C)n2)c(O)c1 ?
IL-2 act: 0; Nrf2 inh: inconclusive; BRCA1 expr up: -32%; p53 reactivator: -10%; A549 tox: 26µM*; Nrf2 ARE act: 2%

How did O=C(Cc1cccs1)Nc1nc(-c2ccccc2)cs1 do in these assays?
IL-2 act: -2; Nrf2 inh: -17%; BRCA1 expr up: -24%; p53 reactivator: inconclusive; A549 tox: -10%; Nrf2 ARE act: 4%

What do the screens show for `Cc1cc(-c2sccc2C)nc(-n2cccc2)n1`?
IL-2 act: 4; Nrf2 inh: 10%; BRCA1 expr up: -70%; p53 reactivator: 5%; A549 tox: -5%; Nrf2 ARE act: 5.6µM*

What do the screens show for `COc1ccc(C(=O)O/N=C(\N)c2ccc(Cl)cc2)cc1`?
IL-2 act: -1; Nrf2 inh: inconclusive; BRCA1 expr up: 2.5µM*; p53 reactivator: inconclusive; A549 tox: -5%; Nrf2 ARE act: 4%

Results for CCc1ccc(NC(=O)c2sc3nc(C)c(Cl)c(C)c3c2NC(=O)c2ccccc2OC)cc1 ?
Nrf2 inh: 4%; BRCA1 expr up: -8%; A549 tox: 8%; Nrf2 ARE act: -1%

How did Cc1cccc(C)c1NC(=O)COC(=O)c1cccc2c1C(=O)c1ccccc1C2=O do in these assays?
IL-2 act: -1; Nrf2 inh: 18µM*; BRCA1 expr up: -22%; p53 reactivator: -6%; A549 tox: -3%; Nrf2 ARE act: -1%

What do the screens show for `O=C(Nc1nnc(-c2ccco2)o1)c1ccc([N+](=O)[O-])s1`?
IL-2 act: 0; Nrf2 inh: 21µM*; BRCA1 expr up: -68%; p53 reactivator: 5%; A549 tox: inconclusive; Nrf2 ARE act: 2%

Results for C=CCn1c(SCC(=O)Nc2sccc2C(N)=O)nc2ccccc2c1=O ?
IL-2 act: 0; Nrf2 inh: 26µM*; BRCA1 expr up: -47%; p53 reactivator: -2%; A549 tox: -25%; Nrf2 ARE act: 1%

What do the screens show for `c1ccc(OCCNc2ccn3nc(-c4ccco4)cc3n2)cc1`?
IL-2 act: 0; BRCA1 expr up: 14µM*; Nrf2 ARE act: 10%

What do the screens show for `O=C(Cc1ccccc1)Nc1ncnc2c1C(c1ccccc1)c1c(ccc3ccccc13)O2` (configuration not stated)?
IL-2 act: -1; Nrf2 inh: 5.2µM*; BRCA1 expr up: -83%; p53 reactivator: -3%; A549 tox: inconclusive; Nrf2 ARE act: 5%

What do the screens show for `O=C1CN(C(=O)C2CCCCC2)C(c2ccccc2)c2cc(F)ccc2N1` (configuration not stated)?
Nrf2 inh: -14%[9.27 µM]; A549 tox: 1%; Nrf2 ARE act: 1%

What do the screens show for `COc1cccc2cc(C(=O)Nc3ccc(CC(=O)O)cc3)c(=O)oc12`?
Nrf2 inh: 1.5µM*; BRCA1 expr up: -61%; A549 tox: -12%; Nrf2 ARE act: -4%

Results for O=c1c(O)c(-c2ccc(O)c(O)c2)oc2cc(O)ccc12 ?
IL-2 act: -1; Nrf2 inh: 12µM*; BRCA1 expr up: 57%; A549 tox: -3%; Nrf2 ARE act: 4%

Results for Cc1ccc(-n2nc3c(=O)n(C(C)C(=O)NCCc4cccs4)nc(C)c3c2C)cc1 (configuration not stated) ?
IL-2 act: -1; Nrf2 inh: 12µM*; BRCA1 expr up: -31%; p53 reactivator: -3%; A549 tox: -12%; Nrf2 ARE act: 3%

How did Cc1cccc(NC(=O)C(Cc2ccccc2)N2Cc3ccccc3C2=O)c1C (configuration not stated) do in these assays?
Nrf2 inh: 6%; A549 tox: 0%; Nrf2 ARE act: 0%

How did Cc1ccc(CNC(=O)CCc2c(C)nc3nc(C)nn3c2C)cc1 do in these assays?
Nrf2 inh: -4%; BRCA1 expr up: 6%; A549 tox: 16%; Nrf2 ARE act: 0%

What do the screens show for `CN(C)c1ccc(N=Cc2nc(-c3ccccc3)oc2OC(=O)c2cccc(Br)c2)cc1`?
IL-2 act: 1; Nrf2 inh: 13%; BRCA1 expr up: 3.2µM*; p53 reactivator: inconclusive; A549 tox: -13%; Nrf2 ARE act: 3%

Results for Cc1ccc2oc(-c3ccc(C)c(NC(=O)COc4ccc(Cl)cc4)c3)nc2c1 ?
BRCA1 expr up: -1%

Results for CCn1ccc(C(=O)Nc2ccc(S(=O)(=O)Nc3ccccc3OC)cc2)n1 ?
IL-2 act: 0; Nrf2 inh: 15µM*; BRCA1 expr up: 3%; p53 reactivator: -1%; A549 tox: -12%; Nrf2 ARE act: 2%

How did COc1cc(C2Nc3ccccc3C(=O)N2c2ccc(Cl)cc2)c(Cl)cc1OCC(=O)O (configuration not stated) do in these assays?
IL-2 act: -1; Nrf2 inh: inconclusive; BRCA1 expr up: 2.8µM*; p53 reactivator: inconclusive; A549 tox: 1%; Nrf2 ARE act: 6%

What do the screens show for `O=C(CCC1N=C2c3ccccc3N=C(SCc3ccc(F)cc3)N2C1=O)NC1CCCCC1` (configuration not stated)?
A549 tox: inconclusive; Nrf2 ARE act: 5%

Results for Cc1ccc(Cl)cc1N1CCN(S(=O)(=O)c2ccc3[nH]c4c(c3c2)CCCCC4)CC1 ?
Nrf2 inh: 6%; BRCA1 expr up: -21%; A549 tox: 1%; Nrf2 ARE act: -1%

How did COC(=O)c1cc2oc3ccccc3c2n1Cc1cccc(C)c1 do in these assays?
Nrf2 inh: 4%; A549 tox: 15%; Nrf2 ARE act: 0%

Assay outcomes as filed in PubChem BioAssay.
